According to PubChem BioAssay (NCI):
The panel holds about 79,000 compounds, 15% with a hit somewhere; the sample as a whole holds those more often. No stated cut-off is given here; in the data, active means growth inhibition above about 70%; inactive means the rest.

Experiments:
[1] = NCI Yeast Anticancer Drug Screen. Data for the rad50 strain (AID 155);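 further: 0% = growth of vehicle-only cultures of the same strain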; details: S. cerevisiae rad50 strain growth inhibition; at 50.0 µM; active compounds read high
How it was run: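 Cells are treated with compound, grown, and their growth is then scored against vehicle-only cultures of the same repair-deficient yeast strain.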

[2] = NCI Yeast Anticancer Drug Screen. Data for the mec2-1 strain (AID 157); details: S. cerevisiae mec2-1 strain, at 50.0 µM, active compounds read high
How it was run: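 Using mec2-1 yeast: add compound, measure growth, express inhibition versus vehicle-treated cultures.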

[3] = NCI Yeast Anticancer Drug Screen. Data for the sgs1 mgt1 strain (AID 161);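 further: 0% = growth of cultures given vehicle only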; details: S. cerevisiae sgs1 mgt1 strain, at 50.0 µM, active compounds read high
How it was run: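 Yeast cells carrying a defined DNA-repair defect were exposed to test compounds. Growth inhibition was measured relative to vehicle-treated controls.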

[4] = NCI Yeast Anticancer Drug Screen. Data for the cln2 rad14 strain (AID 165);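 further: 0% = growth equal to vehicle treated cultures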; details: S. cerevisiae cln2 rad14 strain, at 50.0 µM, active compounds read high
How it was run: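 Yeast strain cln2 rad14, bearing defects in cell cycle control and DNA repair, serves as the test system; values reflect growth inhibition compared with vehicle.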

[5] = NCI Yeast Anticancer Drug Screen. Data for the bub3 strain (AID 167); details: S. cerevisiae bub3 mutant strain, at 50.0 µM, active compounds read high
How it was run: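 Part of a panel of yeast mutants defective in DNA damage repair or cell cycle regulation. Each strain is grown with compound, and inhibition is calculated relative to solvent-treated cultures.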

[6] = NCI Yeast Anticancer Drug Screen. Data for the mlh1 rad18 strain (AID 175); details: S. cerevisiae mlh1 rad18 strain growth inhibition; at 50.0 µM; active compounds read high
How it was run: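 Steps: expose repair-defective yeast to compound; measure growth; express inhibition against vehicle-treated controls.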

Measured: growth inhibition

CN(C)c1ccc(/C=C(\NC(=O)c2ccccc2)C(=O)Nc2ccccc2C(=O)NCc2ccccc2)cc1
inactive: [1] 9.95% | [2] 11.7% | [3] 14.8% | [4] 12.3% | [5] 5.95% | [6] 30.7%

Cc1ccc(S(=O)(=O)SC(SCC(=O)c2ccc(Br)cc2)C(=O)c2ccc(Br)cc2)cc1 (stereo not given)
inactive: [1] 26.6% | [2] -10.4% | [3] 33.5% | [4] 19.9% | [5] -0.15% | [6] 13.2%

c1cncc(C2c3[nH]c4ccccc4c3CCN2CCN2CCCCC2)c1 (stereo not given)
inactive: [1] -32.8% | [2] -46.5% | [3] -9.4% | [4] -4.35% | [5] -37.5% | [6] -34.4%

CCC1=C(C(C)=O)[C@@H]2CCCCC(C(=O)OC)[C@@H]2C1=O (stereo not given in full)
inactive: [1] -38.7% | [2] -20.3% | [3] -20.8% | [4] 19.7% | [5] 8.65% | [6] -3.7%

FC(F)(c1nnnn1Cc1ccccc1)C(F)(F)C(F)(F)C(F)(F)C(F)(F)C(F)(F)C(F)(F)C(F)(F)c1nnnn1Cc1ccccc1
inactive: [1] 10.2% | [2] 13.7% | [3] -11.7% | [4] -2.65% | [5] 7.95% | [6] 19.3%

C=CCOc1c(C)cc(C(N)=O)cc1C
inactive: [1] 4.45% | [2] -6.85% | [3] 24.6% | [4] 18.9% | [5] 5.45% | [6] 51.4%

CCN(CC)c1ccc2cc(-c3nc4ccccc4s3)c(=O)oc2c1
inactive: [1] 12.4% | [2] -18.1% | [3] -9.5% | [4] -3.05% | [5] -11.5% | [6] 4.8%

O=C(CCCN1CC=C(n2c(=O)[nH]c3ccccc32)CC1)c1cccs1
inactive: [1] 50.6% | [2] 29.2% | [3] 32.4% | [4] 19.9% | [5] 33.1% | [6] 42.8%

O=C(O)CSC(=S)c1ccccc1
inactive: [1] 16.4% | [2] 19.8% | [3] 4% | [4] -5.7% | [5] -15.8% | [6] -12.9%

NC1=NC=N/C(=N\c2ccccn2)C1N (stereo not given)
inactive: [1] -13.3% | [2] -9.95% | [3] -5.4% | [4] -32.2% | [5] -11.2% | [6] -8.6%

COCC/C=C/CCl
inactive: [1] -8.75% | [2] -22.6% | [3] -8.35% | [4] -8.95% | [5] -7.65% | [6] 5.1%

NC1CCCCCC1
inactive: [1] 2.95% | [2] -7.25% | [3] 0.8% | [4] 3.25% | [5] 8.45% | [6] -2.4%

c1ccc(-n2nnc3c2CCCC3)cc1
inactive: [1] -3.2% | [2] -1.6% | [3] -6.1% | [4] -23.8% | [5] -25.6% | [6] -1.65%

Cn1c(=O)c2[nH]c(CSc3ccccc3)nc2n(C)c1=O
inactive: [1] 9% | [2] -5.15% | [3] 6.2% | [4] -2.1% | [5] 21.8% | [6] -14.8%

O=C(NCCCCCCNC(=O)OCOC(=O)NCCCCCCNC(=O)Nc1ccc(SCCO)cc1)Nc1ccc(SCCO)cc1
inactive: [1] 15.7% | [2] 12.4% | [3] 16.3% | [4] 21.1% | [5] 27.2% | [6] -36.9%

Clc1ccc(C2=NON(c3ncccn3)C3N=CC=CN23)cc1 (stereo not given)
inactive: [1] 9.7% | [2] -20.8% | [3] 0.55% | [4] -6.75% | [5] 0.05% | [6] 19%

CS/C(=N/N=C(\C)c1ccccn1)[Se][Se]/C(=N/N=C(\C)c1ccccn1)SC
inactive: [1] 15.7% | [2] -1% | [3] 15.6% | [4] 29.2% | [5] -2.5% | [6] 30.9%

C(=N/OCc1ccccc1)/c1ccncc1
inactive: [1] 45% | [2] 27.6% | [3] 45.7% | [4] 30.2% | [5] 47.4% | [6] 46.9%

CC=C(c1ccccc1)c1ccccc1
inactive: [1] -34% | [2] -25.2% | [3] -13.7% | [4] -10% | [5] -3.3% | [6] -15.2%

O=C(c1cccc(Cl)c1)c1cccc(Cl)c1
inactive: [1] 1.2% | [2] -14.8% | [3] -0.9% | [4] 2.35% | [5] 5.15% | [6] -3.25%

Cc1ccc(NC(=O)CCCC(=O)CC(=O)c2ccc(Br)cc2)cc1
inactive: [1] -0.4% | [2] -14.9% | [3] -40.4% | [4] -26.2% | [5] -12.2% | [6] -24.6%

NC(=O)C(CCCCNc1c(C(=O)O)cc([N+](=O)[O-])cc1[N+](=O)[O-])NC(=O)c1ccccc1 (stereo not given)
inactive: [1] 14.4% | [2] -6.05% | [3] -19.1% | [4] -7.95% | [5] -2% | [6] 28.8%

S=c1o[nH]c(-c2ccccc2)c1C=Nc1ccccc1
inactive: [1] -5.45% | [2] 17.5% | [3] 13.9% | [4] 26.6% | [5] 5.35% | [6] 6.15%

O=c1cccc(O)[nH]1
inactive: [1] -14.8% | [2] -17.6% | [3] -15.1% | [4] -0.15% | [5] -15.7% | [6] -8.85%

O=[n+]1c2c(n([O-])c3cc(Cl)c(Cl)cc31)CCC2
inactive: [1] 25.4% | [2] -2.4% | [3] 22.9% | [4] 5.05% | [5] 4% | [6] 28.4%

CCCCCCCCCCCCCCCCCCCCCC(=O)O
inactive: [1] -16.1% | [2] -21.4% | [3] -21.1% | [4] -28.3% | [5] -2.15% | [6] -18.1%

Clc1ccc2c(c1)Cc1ccccc1-2
inactive: [1] 38.6% | [2] -6.95% | [3] 34.1% | [4] 7.5% | [5] 51.6% | [6] 22.2%

O=C(Nc1ccc2[nH]c3c(-c4ccccc4)nccc3c2c1)c1ccccc1[N+](=O)[O-]
inactive: [1] 15.8% | [2] -21.2% | [3] -5.3% | [4] 6.65% | [5] -2.75% | [6] 5.35%

CC(C)N(CCN1CCCCC1)c1ccccn1
inactive: [1] -0.9% | [2] 18.2% | [3] 7.2% | [4] -75.5% | [5] 10.3% | [6] 14.9%

O=C(O)c1cocc1C(=O)O
inactive: [1] 3.2% | [2] -3.4% | [3] -13.6% | [4] -14.8% | [5] -2.65% | [6] -3.95%

O=S(=O)([O-])c1ccc(N=Cc2ccccc2[O-])cc1.O=S(=O)([O-])c1ccc(N=Cc2ccccc2[O-])cc1.[Co+2]
inactive: [1] 16.6% | [2] 2.25% | [3] -15.2% | [4] 23.4% | [5] 9.25% | [6] -9.65%

COc1cccc(C2c3cc4c(cc3OC(C)(N3CCCC3)C2C)OCO4)c1OC (stereo not given)
inactive: [1] -4% | [2] -4.7% | [3] -4.8% | [4] -4.25% | [5] -13.5% | [6] 12.1%

Cc1ccccc1OCC1COCN(Cc2ccccc2)CO1 (stereo not given)
inactive: [1] 18.8% | [2] 21.2% | [3] 28.1% | [4] 20.6% | [5] 6.95% | [6] 32.9%

CC(=O)Nc1ccc(-c2cn3ccccc3n2)cc1
inactive: [1] 6.6% | [2] -1.5% | [3] 20.7% | [4] 25.6% | [5] 13.7% | [6] 21.8%

C/C=C/C=C/C(=O)OCC
inactive: [1] 31.8% | [2] -2.25% | [3] -16.4% | [4] -2.4% | [5] 15.2% | [6] 14.3%

CC(=O)Oc1ccccc1-c1cc2ccccc2oc1=O
inactive: [1] -20.2% | [2] 20.8% | [3] 0.85% | [4] 5.15% | [5] 38.8% | [6] 11.8%

CCCCCCCCCCCCCCCCCC(=O)OCC(COC(C)=O)OC(C)=O (stereo not given)
inactive: [1] -3.45% | [2] -5.05% | [3] -3.8% | [4] -46.1% | [5] -1.2% | [6] 4.8%

CCOP(=O)(OCC)/C(C#N)=C\c1ccc(OC(C)=O)cc1
inactive: [1] -6.15% | [2] -30.1% | [3] -9% | [4] 23.5% | [5] -25.6% | [6] -31.9%

CCOC(=O)c1cnc(SC)nc1Nc1ccc(Cl)cc1
inactive: [1] -13.8% | [2] -9.4% | [3] -6.55% | [4] -8.65% | [5] 0.55% | [6] -31.2%

C/C(=N/NS(=O)(=O)c1ccc(N)cc1)c1ccccc1
inactive: [1] 9.9% | [2] -14.8% | [3] 1.45% | [4] 15.6% | [5] -41.4% | [6] -17.8%
